Where “and” joins values, the source holds several entries; their conditions need not be identical. Identical values can stand only once. The campaign covered roughly 16,000 compounds. About 5,100 (32%) were called active. Not shown: some 25% with an inconclusive outcome. The list shows a part of the results. A number with no mark means an inactive call. Calls come from the whole dose curve; as a rule, active = well fitted curve in the direction sought with a large enough effect; inconclusive = small, poorly fitted or top-dose-only effect, or effect the other way; inactive = no such curve, though single readings can be large or run the other way.
% is set by controls: 0 for no effect and ±100 for the full control effect.

Sequence of Cytochrome P450 3A4 (Homo sapiens) (P08684 whole entry, looked up): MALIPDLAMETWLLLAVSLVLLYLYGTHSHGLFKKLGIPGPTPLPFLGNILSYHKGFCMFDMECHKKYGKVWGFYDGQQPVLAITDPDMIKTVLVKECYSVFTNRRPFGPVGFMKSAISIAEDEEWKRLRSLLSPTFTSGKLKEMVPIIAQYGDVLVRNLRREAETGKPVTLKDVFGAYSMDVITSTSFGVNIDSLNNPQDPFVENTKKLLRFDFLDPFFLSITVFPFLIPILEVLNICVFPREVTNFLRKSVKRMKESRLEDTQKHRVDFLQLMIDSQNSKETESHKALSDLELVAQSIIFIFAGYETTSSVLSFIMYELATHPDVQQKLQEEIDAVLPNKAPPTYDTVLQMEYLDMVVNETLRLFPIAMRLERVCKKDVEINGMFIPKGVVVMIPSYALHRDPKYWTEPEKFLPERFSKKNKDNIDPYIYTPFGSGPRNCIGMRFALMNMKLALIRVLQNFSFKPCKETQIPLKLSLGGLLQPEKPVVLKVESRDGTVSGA

The test concerns the target Cytochrome P450 3A4 (Homo sapiens) (UniProt P08684). As to the kind of experiment: Cytochrome panel assay with activity outcomes. The following applies: recombinant CYP, pro-luciferin dealkylation, luminescence, p450-cyp3a4; series mostly up to 57.1 µM; activity, negative = inhibition: at the top concentration.
`O=C(c1ccncc1)N1CCC2(CC1)CN(Cc1ccccc1)C2`: the AC50 was 20 µM (active). For the compound `C[As+](C)(c1ccc(Br)c([N+](=O)[O-])c1)c1ccc(Br)c([N+](=O)[O-])c1.O=[N+]([O-])O`, the activity, negative = inhibition was -4.86% [at 11.4 µM]. As to `CN(C)C=C1C(=O)N(C2CCCCC2)C(=O)N(C2CCCCC2)C1=O`, the “activity, negative = inhibition” value is -29.6%.

`CN1CCN(c2ncc3ncc(=O)n(C)c3n2)CC1`: the “activity, negative = inhibition” value is 0.0574%. On to `Cc1oc(-c2ccccc2F)nc1CS(=O)CC(=O)N1CCC2(CC1)OCCO2` (stereo not drawn), for which the AC50 was 25.1 µM (active).

In the case of `N[C@@H]1C=CC=C(C(=O)O)C1`, the “activity, negative = inhibition” value is -0.917%. Regarding `O=C1NC(=S)NC(=O)C1=Cc1cccc2cc3ccccc3cc12`, the “activity, negative = inhibition” value was -17.5% [at 11.4 µM]. As for `O=[As](O)(O)c1ccc(N=Nc2ccc(O)cc2)cc1`, the “activity, negative = inhibition” value is -4.07% [at 11.4 µM]. Same read-out and setting: for `COc1cc(C(=O)OC2C[C@H]3CC[C@@H](C2)N3C)ccc1O` (stereo partly drawn) the value was -6.91% [at 25.6 µM].

Turning to `CC12CN3CC(C)(CN(C1)C31CCSCC1)C2=O`, the “activity, negative = inhibition” value was -2.74%.

On to `CNC(C)Cc1ccccc1Sc1ccc(O)cc1` (stereo not drawn), for which the “activity, negative = inhibition” value is -6.72% [at 2.29 µM]. The same measure, in the same setting: the value for `O=C1CCCN1CC#CCN1CCCC1` was “inactive”; that for `C=C[C@@H]1CN2CC[C@H]1C[C@H]2[C@H](O)c1ccnc2ccccc12` was -1.79% [at 11.4 µM]. As to `CC(C)c1nccn1Cc1ccc(Cl)cc1Cl`, the activity, negative = inhibition was -9.57% [at 11.4 µM]. On to `NC(=NCc1ccc(Cl)cc1)SCCCc1cnc[nH]1`, for which the AC50 is 1.58 µM (active). Same read-out and setting: for `Cc1ccc(N(C)C(=O)Oc2cccc3ccc(C)nc23)cc1` the value was 15.8 µM (active); for `O=C1CN=C(c2cccs2)c2c(sc3c2CCCC3)N1`, 15.8 µM (active). Take `O=C(N/N=C(\c1ccccc1)c1cccnc1)C(O)(c1ccccc1)c1ccccc1`: the AC50 was 7.94 µM (active).

On to `O=C(Oc1ccccc1)N1CCC2(CCCN(Cc3nccs3)C2)CC1`, for which the AC50 is 12.6 µM (active). As for `O=S1(=O)N(CCN2CC=C(c3c[nH]c4cc(F)ccc34)CC2)c2cccc3c2N1CCC3`, the AC50 was 5.01 µM (active). Same read-out and setting: the value for `C=CCN1C(=O)c2ccccc2Sc2ccc(C(=O)N3CCC4(CC3)OCCO4)cc21` was 3.98 µM (active).

In the case of `NS(=O)(=O)c1ccc(-c2ccc([As](=O)(O)O)cc2)cc1`, the activity, negative = inhibition is -4.52% [at 11.4 µM]. With `O=C(O)CP(=O)(O)c1ccc(Cl)cc1`, the “activity, negative = inhibition” value is 8.85%. Take `CN1CC[C@@]23c4ccccc4N[C@H]1[C@]21CCN(C)[C@@H]3Nc2ccccc21`: the activity, negative = inhibition is -11.4% [at 25.6 µM]. Still for that read-out and setting: the value for `CCN1CCC2(CC1)NC(CO)(CO)CO2` was 4.42%; that for `Cc1cc(C)cc(NC(=S)NC2CC3CCC(C2)N3Cc2ccco2)c1` (stereo not drawn) was -17.6%; that for `CC(=O)NBr` was -3.28%. Regarding `NC(=O)COc1c(F)cc(SCCNS(=O)(=O)c2ccccc2)cc1F`, the AC50 is 12.6 µM (active). Consider `O=S(=O)(NCCO)c1cc[c]([Sb](=[O])([OH])[OH])cc1`, for which the “activity, negative = inhibition” value is 9.57% [at 11.4 µM].

For `CCCCN1C(=O)/C(=C/c2ccc(N(C)C)cc2)C(=O)N(Cc2ccco2)C1=O`, the activity, negative = inhibition is -12% [at 2.29 µM]. Take `CC[N@+]1(C)CCC[C@@H](OC(=O)C(O)(c2ccccc2)c2ccccc2)C1`: the “activity, negative = inhibition” value is -15% [at 25.6 µM]. Still for that read-out and setting: for `COC(=O)C1(C)C=C2C(=C(C)C(=O)C2C)CN1` (stereo not drawn) the value was “inactive”.

On to `CC(=O)N1CCC2(CC1)CC(=O)c1cc(OCC(=O)N3CCN(C)CC3)ccc1O2`, for which the “activity, negative = inhibition” value was 11.2%. `CC(=O)N1CC[N+](C)(C)CC1`: the “activity, negative = inhibition” value was -9.17%. Same read-out and setting: for `CC[C@@H](CO)NC(=O)[C@H]1C=C2c3cccc4c3c(cn4C)C[C@H]2N(C)C1` the value was “inactive”; for `C[C@H](OP(=O)(O)O)[C@H](N)C(=O)O`, -9.79% [at 11.4 µM]. Regarding `CC(=O)NCCc1c[nH]c2ccccc12`, the “activity, negative = inhibition” value was -21.8%.

As for `C=C(C)[C@H]1CC[C@]2(C(=O)O)CC[C@]3(C)[C@@H](CC[C@H]4[C@@]5(C)CC[C@@H](O)C(C)(C)[C@@H]5CC[C@@]43C)[C@H]12`, the activity, negative = inhibition was -20.4% [at 25.6 µM]. Same read-out and setting: for `Nc1nnnn1CCO` the value was -6.3% [at 11.4 µM]. Take `Cc1o[nH]c(=O)c1C[C@@H](N)C(=O)O`: the “activity, negative = inhibition” value is -12.3%.

`O[C@@H](c1cc(-c2ccccc2)nc2c1ccc1ccccc12)[C@@H]1CCCCN1`: the activity, negative = inhibition is -0.102% [at 11.4 µM]. The same measure, in the same setting: for `Cn1c(=O)c2[nH]cnc2n(C)c1=O` the value was 1.14% [at 25.6 µM]; for `O=C(O)[C@@H]1C[C@H]1[C@@H](NP(=O)(c1ccccc1)c1ccccc1)c1ccccc1`, -0.397%. Turning to `O=C1c2cc([N+](=O)[O-])ccc2-c2ccc3c4ccc5c6c(ccc(c7ccc1c2c73)c64)C(=O)c1cc([N+](=O)[O-])ccc1-5`, the activity, negative = inhibition was -21% [at 11.4 µM]. As to `CCC(=O)Nc1ccc(N2CCN(CC)CC2)c(Cl)c1`, the “activity, negative = inhibition” value was -23.4%. Regarding `CCCC(=O)Nc1ccc(N2CCN(CC)CC2)c(Cl)c1`, the “activity, negative = inhibition” value was -2.29%. The same measure, in the same setting: for `NCC1(CC(=O)O)CCCCC1` the value was “inactive”; for `CC(C)CN1CCC2(CC1)CCN(S(C)(=O)=O)CC2`, “inactive”; for `COc1ccccc1N1CCNCC1`, 4.12%. As to `O=[N+]([O-])c1ccc(N2CCNCC2)cc1NC1CC1`, the activity, negative = inhibition was 1.13% [at 2.29 µM]. Regarding `Cc1cc(C)c(-n2c(O)c(C=NCCN3CCOCC3)c(=O)[nH]c2=O)c(C)c1`, the AC50 is 25.1 µM (active). On to `O=C(O)CNC(=O)[C@@H](CS)Cc1ccccc1`, for which the activity, negative = inhibition was -3.06% [at 25.6 µM]. As to `NC(N)=Nc1ccc2[nH]c3c(c2c1)C[C@]1(O)[C@@H]2Cc4ccc(O)c5c4[C@]1(CCN2CC1CC1)[C@@H]3O5`, the “activity, negative = inhibition” value was 15.1%.

On to `COc1cc([C@@H](O)CN)ccc1O`, for which the “activity, negative = inhibition” value is -4.97%. Still for that read-out and setting: for `OC1(c2ccc(F)cc2)CCNC1` (stereo not drawn) the value was -2.52%; for `CN1CCC2(CC1)CCN(C(=O)Oc1ccccc1)CC2`, -5.53%; for `O=C(Cn1ncc2ccsc2c1=O)N1CCC2(CC1)OCCO2`, -18.2%. Still for that read-out and setting: the value for `COc1ccc2[nH]cc(CCN)c2c1` was -6.61%. Same read-out and setting: for `CC[C@]1(C2=NCCN2)Cc2ccccc2O1` the value was “inactive”. For the compound `COCCCNC(=S)NC1CC2CCCC(C1)N2Cc1cccs1` (stereo not drawn), the “activity, negative = inhibition” value is 2.48%. With `CN1CCc2cccc(Cl)c2CC1`, the “activity, negative = inhibition” value is -2.46%.

Regarding `C[C@H](CCC(=O)O)[C@H]1CC[C@]2(C)[C@@H]3C(=O)C[C@H]4C(C)(C)[C@@H](O)CC[C@]4(C)[C@H]3C(=O)C[C@@]12C`, the “activity, negative = inhibition” value is -2.04% [at 11.4 µM]. Same read-out and setting: the value for `CC(=O)OC1=CC2=CC[C@H]3[C@H]4CCC(=O)[C@@]4(C)CC(=O)[C@]3(S)[C@]2(C)CC1` was -29.7% [at 11.4 µM]. Consider `O=C(Nc1cccc(F)c1)N1CCCC2(CCN(C(=O)Oc3ccccc3)CC2)C1`, for which the AC50 is 15.8 µM (active). For the compound `COC(=O)N1CCC2(CCCN(C)C2)CC1`, the “activity, negative = inhibition” value is -17.8%. The same measure, in the same setting: for `CN(C)CCN(C)CCc1ccc(Cl)c(Cl)c1` the value was -44.5%. Take `Cc1ccccc1-c1cncnc1NCCc1cnc[nH]1`: the AC50 was 0.631 µM (active). Regarding `Cc1c(C(=O)c2ccc3ccccc3c2)c2cccc3c2n1[C@H](CN1CCOCC1)CO3`, the half-maximal activity concentration (AC50) is 7.94 µM (active). As to `N[C@@H](CSC1c2ccccc2-c2ccccc21)C(=O)O`, the activity, negative = inhibition is -17.3% [at 11.4 µM].

For `O=c1c2ccccc2nc(N2CCCC2)n1-c1ccc(Cl)cc1`, the AC50 was 12.6 µM (active). On to `CCCCc1ccc(C(=O)O)nc1`, for which the “activity, negative = inhibition” value was -1.67% [at 25.6 µM].

Take `Cc1c2cc[n+](CCN3CCCCC3)cc2c(C)c2c1[nH]c1ccc(O)cc12`: the activity, negative = inhibition was -14.8% [at 11.4 µM]. Take `N#CC(C#N)=Cc1cc(O)c(O)c(O)c1`: the AC50 is 10 µM (active). On to `CN(C)CCC(=O)[C@@]1(O)CC[C@H]2[C@H]3CC=C4C[C@@H](O)CC[C@]4(C)[C@H]3CC[C@]21C`, for which the “activity, negative = inhibition” value is -0.253% [at 11.4 µM]. Take `Cc1ncc([N+](=O)[O-])n1CCN=[N+]=[N-]`: the activity, negative = inhibition is -15.3% [at 11.4 µM].

Regarding `CN(C)c1ccc(NC(=O)CN2C(=O)CN=C(c3ccccc3)c3ccccc32)cc1`, the AC50 is 4.47 µM (active). Still for that read-out and setting: for `Cc1ccc(S(=O)(=O)NCC2CCC(C(=O)N3CCC4(CC3)OCCO4)CC2)cc1` (stereo not drawn) the value was 15.8 µM (active). With `CC(N)Cc1ccccc1Sc1ccc(O)cc1` (stereo not drawn), the activity, negative = inhibition was 13.2% [at 2.29 µM]. With `Cc1nc(-c2ccc(-c3ccc(C(=O)N4CCc5cc6c(cc54)C4(CCN(C)CC4)CO6)cc3)c(C)c2)no1`, the “activity, negative = inhibition” value was -15.2%.

Consider `C[N+](C)(C)CCCCCC[N+](C)(C)C`, for which the “activity, negative = inhibition” value was -2.76% [at 25.6 µM]. The same measure, in the same setting: the value for `C[C@@]12CC[C@@H]3c4ccc(O)cc4CC[C@H]3[C@H]1CC[C@H]2O` was 2.5% [at 25.6 µM]; that for `C[C@H]1CC[C@@]2(NC1)O[C@@H]1C[C@H]3[C@@H]4CC=C5C[C@@H](O)CC[C@]5(C)[C@@H]4CC[C@]3(C)[C@@H]1[C@@H]2C` was 5.49% [at 25.6 µM]; that for `COc1ccc(C(=O)OC2C[C@H]3CC[C@@H](C2)N3C)cc1OC` (stereo partly drawn) was -8.39% [at 25.6 µM]. Same read-out and setting: the value for `O=c1c2ccccc2c2ccccc2c(=O)n1-c1cc2c3ccccc3ccc2c2ccccc12` was -20.6% [at 11.4 µM]; that for `CNC(=O)OCC[N+](C)(C)C` was -8.08%. The same measure, in the same setting: the value for `N=C(N)SCc1ccc(Cl)c2ccccc12` (tested in a mixture with another compound) was -2.18% [at 11.4 µM] and 15.2% [at 11.4 µM]. As to `COc1cc(CNC(=O)CCCC/C=C\C(C)C)ccc1O`, the AC50 was 3.98 µM (active). Take `Oc1ccc2c3c1O[C@H]1c4c(c5ccccc5n4Cc4ccccc4)C[C@]4(O)[C@H](C2)N(CC2CC2)CC[C@@]314`: the AC50 is 10 µM (active).

With `COc1ccc(C[C@H]2NC[C@H](O)[C@@H]2OC(C)=O)cc1`, the activity, negative = inhibition entry was “inactive”. On the same count and under the same terms, for `CC[C@]1(OC(=O)CN)C(=O)OCc2c1cc1n(c2=O)Cc2cc3ccccc3nc2-1` the value was -27% [at 11.4 µM]; for `Oc1ccc2c3c1O[C@H]1c4[nH]c5c(c4C[C@@]4(O)[C@@H](C2)N(CC2CC2)CC[C@]314)C[C@]1(O)[C@H]2Cc3ccc(O)c4c3[C@@]1(CCN2CC1CC1)[C@@H]5O4`, -17.9%. Take `N[C@@H](Cc1cc(Br)c(O)c(Br)c1)C(=O)O`: the activity, negative = inhibition was -16.7% [at 11.4 µM].

For `COCCNC(=S)NC1CC2CCCC(C1)N2Cc1cccs1` (stereo not drawn), the “activity, negative = inhibition” value is -1.58%.

These data come from PubChem BioAssay AID1851 (National Center for Advancing Translational Sciences (NCATS), 2009).
